Measured values reported in the supplement of paper PMC8728848.
The sample as a whole holds a higher share of the strongest signals than the screen did.

Experiments:
Test in all cases: glycan array binding signal (z-score within array); higher = stronger binding
Conditions in all cases: glycan notation: IUPAC condensed, linker removed
[1] = molecular target: Fuc(a1-2)Gal(b1-4)[Fuc(a1-3)]GlcNAc(b1-3)Gal(b1-4)[Fuc(a1-3)]GlcNAc
Method in brief: (§1)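 Columns mapping to the same glycan were averaged after glycan names were converted to IUPAC-condensed notation. The data come from 3228 arrays in the Consortium for Functional Glycomics database, limited to those with an available protein sequence. Binding is reported as a within-array Z-score averaged across arrays of one protein sequence and across linkers.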

[2] = molecular target: Fuc(a1-2)[Gal(a1-3)]Gal(b1-3)GalNAc(b1-3)Gal(a1-4)Gal(b1-4)Glc
Method in brief: as §1

[3] = molecular target: Fuc(a1-2)[Gal(a1-3)]Gal(b1-4)GlcNAc(b1-2)Man(a1-3)[Fuc(a1-2)[Gal(a1-3)]Gal(b1-4)GlcNAc(b1-2)Man(a1-6)]Man(b1-4)GlcNAc(b1-4)[Fuc(a1-6)]GlcNAc
Method in brief: as §1

[4] = molecular target: Fuc(a1-2)[Gal(a1-3)]Gal(b1-4)GlcNAc(b1-3)GalNAc
Method in brief: as §1

[5] = molecular target: Fuc(a1-2)[GalNAc(a1-3)]Gal(b1-3)GlcNAc(b1-2)Man(a1-3)[Fuc(a1-2)[GalNAc(a1-3)]Gal(b1-3)GlcNAc(b1-2)Man(a1-6)]Man(b1-4)GlcNAc(b1-4)[Fuc(a1-6)]GlcNAc
Method in brief: as §1

[6] = molecular target: Fuc(a1-2)[GalNAc(a1-3)]Gal(b1-4)GlcNAc(b1-2)Man(a1-3)[Fuc(a1-2)[GalNAc(a1-3)]Gal(b1-4)GlcNAc(b1-2)Man(a1-6)]Man(b1-4)GlcNAc(b1-4)[Fuc(a1-6)]GlcNAc
Method in brief: as §1

[7] = molecular target: Fuc(a1-2)[GalNAc(b1-3)]Gal
Method in brief: as §1

[8] = molecular target: Fuc(a1-4)GlcNAc
Method in brief: as §1

[9] = molecular target: Gal(a1-3)Gal
Method in brief: as §1

[10] = molecular target: Gal(a1-3)Gal(b1-4)GlcNAc(b1-2)Man(a1-3)[Gal(a1-3)Gal(b1-4)GlcNAc(b1-2)Man(a1-6)]Man(b1-4)GlcNAc(b1-4)GlcNAc
Method in brief: as §1

[11] = molecular target: Gal(b1-3)GlcNAc(b1-3)Gal(b1-4)GlcNAc(b1-6)[Gal(b1-3)GlcNAc(b1-3)]Gal(b1-4)Glc
Method in brief: as §1

[12] = molecular target: Gal(b1-3)GlcNAc(b1-3)Gal(b1-4)[Fuc(a1-3)]GlcNAc
Method in brief: as §1

[13] = molecular target: Gal(b1-3)[Fuc(a1-4)]GlcNAc
Method in brief: as §1

[14] = molecular target: Gal(b1-4)GlcNAc(b1-2)Man(a1-3)[Gal(b1-4)GlcNAc(b1-2)Man(a1-6)]Man(b1-4)GlcNAc(b1-4)GlcNAc
Method in brief: as §1

[15] = molecular target: Gal(b1-4)GlcNAc(b1-3)Gal(b1-4)GlcNAc(b1-2)Man(a1-3)[Gal(b1-4)GlcNAc(b1-3)Gal(b1-4)GlcNAc(b1-2)Man(a1-6)]Man(b1-4)GlcNAc(b1-4)GlcNAc
Method in brief: as §1

[16] = molecular target: Gal(b1-4)GlcNAc(b1-3)Gal(b1-4)GlcNAc(b1-2)Man(a1-3)[Gal(b1-4)GlcNAc(b1-3)Gal(b1-4)GlcNAc(b1-2)Man(a1-6)]Man(b1-4)GlcNAc(b1-4)[Fuc(a1-6)]GlcNAc
Method in brief: as §1

[17] = molecular target: Gal(b1-4)GlcNAc(b1-3)Gal(b1-4)GlcNAc(b1-3)Gal(b1-4)GlcNAc(b1-2)[Gal(b1-4)GlcNAc(b1-3)Gal(b1-4)GlcNAc(b1-3)Gal(b1-4)GlcNAc(b1-6)]Man(a1-6)[Gal(b1-4)GlcNAc(b1-3)Gal(b1-4)GlcNAc(b1-3)Gal(b1-4)GlcNAc(b1-2)Man(a1-3)]Man(b1-4)GlcNAc(b1-4)[Fuc(a1-6)]GlcNAc
Method in brief: as §1

[18] = molecular target: Gal(b1-4)GlcNAc(b1-3)Gal(b1-4)GlcNAc(b1-3)Gal(b1-4)GlcNAc(b1-3)Gal(b1-4)GlcNAc(b1-2)Man(a1-3)[Gal(b1-4)GlcNAc(b1-3)Gal(b1-4)GlcNAc(b1-3)Gal(b1-4)GlcNAc(b1-3)Gal(b1-4)GlcNAc(b1-2)Man(a1-6)]Man(b1-4)GlcNAc(b1-4)[Fuc(a1-6)]GlcNAc
Method in brief: as §1

[19] = molecular target: Gal(b1-4)GlcNAc(b1-3)Gal(b1-4)GlcNAc(b1-3)Gal(b1-4)GlcNAc(b1-3)Gal(b1-4)GlcNAc(b1-3)Gal(b1-4)GlcNAc(b1-2)Man(a1-3)[Gal(b1-4)GlcNAc(b1-3)Gal(b1-4)GlcNAc(b1-3)Gal(b1-4)GlcNAc(b1-3)Gal(b1-4)GlcNAc(b1-3)Gal(b1-4)GlcNAc(b1-2)Man(a1-6)]Man(b1-4)GlcNAc(b1-4)GlcNAc
Method in brief: as §1

[20] = molecular target: Gal(b1-4)GlcNAc(b1-3)Gal(b1-4)GlcNAc(b1-3)Gal(b1-4)GlcNAc(b1-3)Gal(b1-4)GlcNAc(b1-3)Gal(b1-4)GlcNAc(b1-2)Man(a1-3)[Gal(b1-4)GlcNAc(b1-3)Gal(b1-4)GlcNAc(b1-3)Gal(b1-4)GlcNAc(b1-3)Gal(b1-4)GlcNAc(b1-3)Gal(b1-4)GlcNAc(b1-2)Man(a1-6)]Man(b1-4)GlcNAc(b1-4)[Fuc(a1-6)]GlcNAc
Method in brief: as §1

[21] = molecular target: Gal(b1-4)GlcNAc(b1-3)Gal(b1-4)GlcNAc(b1-3)Gal(b1-4)GlcNAc(b1-3)Gal(b1-4)GlcNAc(b1-3)Gal(b1-4)GlcNAc(b1-3)Gal(b1-4)GlcNAc(b1-2)Man(a1-3)[Gal(b1-4)GlcNAc(b1-3)Gal(b1-4)GlcNAc(b1-3)Gal(b1-4)GlcNAc(b1-3)Gal(b1-4)GlcNAc(b1-3)Gal(b1-4)GlcNAc(b1-3)Gal(b1-4)GlcNAc(b1-2)Man(a1-6)]Man(b1-4)GlcNAc(b1-4)GlcNAc
Method in brief: as §1

[22] = molecular target: Gal(b1-4)GlcNAc(b1-6)GalNAc
Method in brief: as §1

[23] = molecular target: Gal3S(b1-4)Glc6S
Method in brief: as §1

[24] = molecular target: Gal6S(b1-4)GlcNAc
Method in brief: as §1

[25] = molecular target: Gal6S(b1-4)GlcNAc6S
Method in brief: as §1

B1: SP15308B-bot-339-22-339 (Bacteroides ovatus) (protein)
chain: NEWEDEQYEQYVSFKAPIASGSDGVTTIYVRYKDNGKVTYQLPIIVSGSTVNSQDRDIHIAVDKDTLKTLNIERFSLYRPELWYTEMEEDKYEFPETVHIPAGSCVELLNIDFNLQDIDMLEKWVLPLTIVDDGSYAYQSHPRKNYAKALLKVVPFNNYSGSYTASSMKVYTYINGKPDTNARTTDKRTGYVVDNNSIFFYAGLINEDMDKDMRKKYKINVHFKEDGTLDMKQDDPSNEMEFELIGTPTYSSTSVMDATRPYLERRYVQIMFEYDFQDFTYGGSGTEVIPIKYRVAGSMTLLRNINTQIPDEDQQIEW
Which results are given for B1?
glycan array binding signal (z-score) [1]: -0.601; glycan array binding signal (z-score) [2]: -0.087; glycan array binding signal (z-score) [3]: 0.241; glycan array binding signal (z-score) [4]: -0.515; glycan array binding signal (z-score) [5]: -0.323; glycan array binding signal (z-score) [6]: -0.388; glycan array binding signal (z-score) [7]: 0.15; glycan array binding signal (z-score) [8]: 2.58; glycan array binding signal (z-score) [9]: 0.449; glycan array binding signal (z-score) [10]: 3.88; glycan array binding signal (z-score) [11]: -0.129; glycan array binding signal (z-score) [12]: -0.548; glycan array binding signal (z-score) [13]: -0.425; glycan array binding signal (z-score) [14]: -0.534; glycan array binding signal (z-score) [15]: 2.8; glycan array binding signal (z-score) [16]: 2.57; glycan array binding signal (z-score) [17]: 2.24; glycan array binding signal (z-score) [18]: 7.12; glycan array binding signal (z-score) [19]: 1.84; glycan array binding signal (z-score) [20]: 0.658; glycan array binding signal (z-score) [21]: 6.94; glycan array binding signal (z-score) [22]: 0.182; glycan array binding signal (z-score) [23]: -0.337; glycan array binding signal (z-score) [24]: 1.87; glycan array binding signal (z-score) [25]: -0.252
